Reference: the supplement of paper PMC10849652
Of roughly 8,800 targets only a part is listed; those with a hit were picked by preference. About 0.5% of all pairs of compound and target were hits. A number with no mark means an inactive call.

What was measured:
Assay in all cases: log2 fold change, soluble protein after heating vs DMSO (PISA); higher = thermal stabilisation; K562 lysate, 10 uM; active = over 0.2 and 3.5 SD of the protein, either way, in both replicates (recomputed)
[1] = compound: CS(=O)(=O)CCNCc1ccc(-c2ccc3ncnc(Nc4ccc(OCc5cccc(F)c5)c(Cl)c4)c3c2)o1 [lapatinib]
Summary of the method: (§1)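 Following dounce homogenisation of K562 pellets in PBS pH 7.4 with 1 mM MgCl2, crude extract at 1 mg/mL protein was incubated for 30 min with 10 μM compound. Aliquots were then heated for 3 min over 48°C-58°C and pooled, NP-40 was added to 0.5% at 4°C, and soluble protein was recovered as the supernatant at 21,000xg for 90 min. Channel-sum-equalised TMTpro 16plex LC-MS/MS quantified this protein. Each value, from duplicates, is a log-two fold change in thermal stability relative to solvent controls.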

[2] = compound: CS(=O)(=O)N1CCN(Cc2cc3nc(-c4cccc5[nH]ncc45)nc(N4CCOCC4)c3s2)CC1 [pictilisib]
Summary of the method: as §1

[3] = compound: C[C@@H](Oc1cc(-c2cnn(C3CCNCC3)c2)cnc1N)c1c(Cl)ccc(F)c1Cl [crizotinib]
Summary of the method: as §1

[4] = compound: C[C@H](C1=CC=C(C=C1)C(=O)NC2=C3C=CNC3=NC=C2)N
Summary of the method: as §1

[5] = compound: C[C@H](Nc1ncnc2nc[nH]c12)c1cc2cccc(Cl)c2c(=O)n1-c1ccccc1 [duvelisib]
Summary of the method: as §1

[6] = compound: Cc1cc(Nc2cc(CN3CCOCC3)c3nc(C)c(Cc4ccc(Cl)cc4F)n3n2)n[nH]1 [gandotinib]
Summary of the method: as §1

[7] = compound: Cc1cc(Nc2cc(N3CCN(C)CC3)nc(Sc3ccc(NC(=O)C4CC4)cc3)n2)n[nH]1 [tozasertib]
Summary of the method: as §1

[8] = compound: Cc1ccc(-n2nc(C(C)(C)C)cc2NC(=O)Nc2ccc(OCCN3CCOCC3)c3ccccc23)cc1 [doramapimod]
Summary of the method: as §1

[9] = compound: Cc1ccc(NC(=O)c2ccc(CN3CC[C@H](N(C)C)C3)c(C(F)(F)F)c2)cc1Nc1nccc(-c2cncnc2)n1 [bafetinib]
Summary of the method: as §1

[10] = compound: Cc1cccc(CC(=O)N2CCc3c2ccc(-c2cn(C)c4ncnc(N)c24)c3F)n1
Summary of the method: as §1

UniProt A8TX70, sequence (A8TX70 whole entry, looked up): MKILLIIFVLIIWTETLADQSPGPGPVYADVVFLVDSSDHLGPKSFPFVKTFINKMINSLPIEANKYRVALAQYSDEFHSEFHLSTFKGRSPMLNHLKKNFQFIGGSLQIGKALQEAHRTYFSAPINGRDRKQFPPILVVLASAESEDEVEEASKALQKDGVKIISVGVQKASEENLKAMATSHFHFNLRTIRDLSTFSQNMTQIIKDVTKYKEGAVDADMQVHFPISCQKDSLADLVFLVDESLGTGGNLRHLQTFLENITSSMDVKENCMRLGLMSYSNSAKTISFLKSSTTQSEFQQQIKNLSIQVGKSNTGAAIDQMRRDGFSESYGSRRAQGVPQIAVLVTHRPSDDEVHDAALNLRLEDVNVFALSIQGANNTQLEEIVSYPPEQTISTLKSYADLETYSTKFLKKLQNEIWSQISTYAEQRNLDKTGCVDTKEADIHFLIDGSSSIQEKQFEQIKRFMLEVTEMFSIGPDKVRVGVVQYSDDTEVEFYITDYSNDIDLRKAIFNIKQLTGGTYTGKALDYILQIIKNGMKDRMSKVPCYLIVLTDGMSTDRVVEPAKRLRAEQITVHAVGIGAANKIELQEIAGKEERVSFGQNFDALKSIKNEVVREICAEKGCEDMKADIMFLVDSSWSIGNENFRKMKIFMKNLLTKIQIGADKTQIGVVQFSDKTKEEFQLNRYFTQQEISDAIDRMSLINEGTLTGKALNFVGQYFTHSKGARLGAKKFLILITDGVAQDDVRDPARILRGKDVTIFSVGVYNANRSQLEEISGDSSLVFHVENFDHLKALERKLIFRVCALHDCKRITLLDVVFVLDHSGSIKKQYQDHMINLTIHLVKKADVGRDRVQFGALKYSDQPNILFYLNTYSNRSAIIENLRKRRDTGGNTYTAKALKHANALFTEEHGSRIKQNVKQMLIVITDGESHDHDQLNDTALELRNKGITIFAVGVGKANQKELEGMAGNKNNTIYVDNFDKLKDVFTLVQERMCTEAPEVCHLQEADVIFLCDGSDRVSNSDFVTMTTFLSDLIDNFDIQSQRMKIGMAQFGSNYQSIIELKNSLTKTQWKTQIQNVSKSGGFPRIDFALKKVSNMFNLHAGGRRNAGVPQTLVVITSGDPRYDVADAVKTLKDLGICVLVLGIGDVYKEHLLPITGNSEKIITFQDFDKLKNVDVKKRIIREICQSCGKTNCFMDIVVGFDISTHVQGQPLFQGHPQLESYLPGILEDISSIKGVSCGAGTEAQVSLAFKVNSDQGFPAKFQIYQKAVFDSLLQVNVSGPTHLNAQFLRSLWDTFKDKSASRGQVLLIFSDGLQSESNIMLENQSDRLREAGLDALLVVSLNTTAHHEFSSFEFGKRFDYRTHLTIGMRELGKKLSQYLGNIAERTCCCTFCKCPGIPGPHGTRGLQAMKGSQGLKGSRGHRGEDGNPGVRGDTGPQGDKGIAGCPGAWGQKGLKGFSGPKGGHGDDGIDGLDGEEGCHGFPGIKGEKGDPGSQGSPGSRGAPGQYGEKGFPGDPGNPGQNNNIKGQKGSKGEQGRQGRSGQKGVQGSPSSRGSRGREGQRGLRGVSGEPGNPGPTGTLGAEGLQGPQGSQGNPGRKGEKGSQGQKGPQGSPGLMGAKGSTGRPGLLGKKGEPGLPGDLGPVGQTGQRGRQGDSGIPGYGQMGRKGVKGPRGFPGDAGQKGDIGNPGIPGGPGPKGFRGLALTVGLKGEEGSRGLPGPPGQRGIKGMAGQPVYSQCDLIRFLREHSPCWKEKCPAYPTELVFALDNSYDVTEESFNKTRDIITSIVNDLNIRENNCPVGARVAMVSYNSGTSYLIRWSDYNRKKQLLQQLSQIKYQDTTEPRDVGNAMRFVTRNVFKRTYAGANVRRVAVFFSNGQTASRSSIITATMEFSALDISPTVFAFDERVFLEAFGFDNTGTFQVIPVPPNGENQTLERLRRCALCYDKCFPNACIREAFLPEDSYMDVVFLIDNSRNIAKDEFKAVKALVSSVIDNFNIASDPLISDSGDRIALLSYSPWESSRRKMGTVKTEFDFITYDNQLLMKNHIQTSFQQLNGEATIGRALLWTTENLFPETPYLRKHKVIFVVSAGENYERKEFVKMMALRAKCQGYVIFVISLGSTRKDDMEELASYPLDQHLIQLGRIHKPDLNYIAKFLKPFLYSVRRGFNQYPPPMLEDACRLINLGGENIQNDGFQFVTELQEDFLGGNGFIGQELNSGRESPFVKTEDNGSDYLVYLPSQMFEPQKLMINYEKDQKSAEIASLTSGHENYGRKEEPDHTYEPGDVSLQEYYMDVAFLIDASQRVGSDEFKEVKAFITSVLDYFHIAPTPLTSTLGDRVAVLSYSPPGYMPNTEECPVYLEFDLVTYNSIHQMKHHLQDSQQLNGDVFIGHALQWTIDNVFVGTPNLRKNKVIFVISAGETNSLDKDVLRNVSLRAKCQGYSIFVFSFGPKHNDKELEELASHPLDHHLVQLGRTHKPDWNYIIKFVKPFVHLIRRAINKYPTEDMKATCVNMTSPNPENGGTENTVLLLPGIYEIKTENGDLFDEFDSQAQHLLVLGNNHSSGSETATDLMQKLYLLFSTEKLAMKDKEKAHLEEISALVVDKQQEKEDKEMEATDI
UniProt P51790, sequence (P51790 whole entry, looked up): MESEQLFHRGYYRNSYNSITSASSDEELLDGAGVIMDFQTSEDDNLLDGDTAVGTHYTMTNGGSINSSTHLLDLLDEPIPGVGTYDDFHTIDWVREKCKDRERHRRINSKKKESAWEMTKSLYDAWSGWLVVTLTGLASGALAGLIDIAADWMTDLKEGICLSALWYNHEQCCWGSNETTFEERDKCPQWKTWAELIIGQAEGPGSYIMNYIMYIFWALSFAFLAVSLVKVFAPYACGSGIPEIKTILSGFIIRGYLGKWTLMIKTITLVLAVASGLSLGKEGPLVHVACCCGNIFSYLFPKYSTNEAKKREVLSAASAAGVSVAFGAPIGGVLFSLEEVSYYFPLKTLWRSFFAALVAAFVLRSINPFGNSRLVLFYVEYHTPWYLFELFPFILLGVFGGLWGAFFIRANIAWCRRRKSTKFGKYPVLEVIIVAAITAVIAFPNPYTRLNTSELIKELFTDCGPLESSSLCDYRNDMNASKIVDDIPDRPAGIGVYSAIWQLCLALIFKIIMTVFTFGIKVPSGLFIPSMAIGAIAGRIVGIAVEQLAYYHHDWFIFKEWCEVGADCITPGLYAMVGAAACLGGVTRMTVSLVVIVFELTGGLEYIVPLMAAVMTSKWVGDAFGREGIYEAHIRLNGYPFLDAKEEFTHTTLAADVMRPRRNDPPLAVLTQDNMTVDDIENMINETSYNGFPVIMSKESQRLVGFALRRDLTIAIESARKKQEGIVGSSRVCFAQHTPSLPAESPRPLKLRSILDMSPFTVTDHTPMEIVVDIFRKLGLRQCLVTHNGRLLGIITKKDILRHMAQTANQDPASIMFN
UniProt Q13616, sequence (Q13616 whole entry, looked up): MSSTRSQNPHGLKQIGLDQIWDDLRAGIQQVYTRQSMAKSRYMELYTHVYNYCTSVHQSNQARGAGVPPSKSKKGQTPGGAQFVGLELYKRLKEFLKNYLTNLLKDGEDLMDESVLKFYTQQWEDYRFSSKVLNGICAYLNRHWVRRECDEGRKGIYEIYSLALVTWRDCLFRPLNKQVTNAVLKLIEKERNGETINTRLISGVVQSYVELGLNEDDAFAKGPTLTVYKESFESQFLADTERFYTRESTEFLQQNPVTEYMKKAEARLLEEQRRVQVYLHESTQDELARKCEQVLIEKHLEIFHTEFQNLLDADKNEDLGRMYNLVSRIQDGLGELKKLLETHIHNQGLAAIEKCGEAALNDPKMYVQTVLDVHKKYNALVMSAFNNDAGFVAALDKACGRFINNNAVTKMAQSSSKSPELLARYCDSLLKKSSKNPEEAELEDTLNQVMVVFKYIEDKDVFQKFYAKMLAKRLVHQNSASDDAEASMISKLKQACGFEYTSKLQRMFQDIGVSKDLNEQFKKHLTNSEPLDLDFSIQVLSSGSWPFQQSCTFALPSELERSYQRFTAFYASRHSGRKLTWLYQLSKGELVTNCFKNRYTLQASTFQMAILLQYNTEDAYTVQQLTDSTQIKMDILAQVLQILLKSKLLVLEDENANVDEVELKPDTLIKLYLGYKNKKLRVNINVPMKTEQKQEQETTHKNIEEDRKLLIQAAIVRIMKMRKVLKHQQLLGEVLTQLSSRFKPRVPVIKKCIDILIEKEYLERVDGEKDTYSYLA
UniProt Q9H5X1, sequence (Q9H5X1 whole entry, looked up): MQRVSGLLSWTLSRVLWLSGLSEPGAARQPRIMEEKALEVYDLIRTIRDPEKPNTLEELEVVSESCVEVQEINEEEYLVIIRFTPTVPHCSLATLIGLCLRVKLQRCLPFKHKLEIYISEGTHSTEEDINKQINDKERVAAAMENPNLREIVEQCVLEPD
UniProt P06732, sequence (P06732 whole entry, looked up): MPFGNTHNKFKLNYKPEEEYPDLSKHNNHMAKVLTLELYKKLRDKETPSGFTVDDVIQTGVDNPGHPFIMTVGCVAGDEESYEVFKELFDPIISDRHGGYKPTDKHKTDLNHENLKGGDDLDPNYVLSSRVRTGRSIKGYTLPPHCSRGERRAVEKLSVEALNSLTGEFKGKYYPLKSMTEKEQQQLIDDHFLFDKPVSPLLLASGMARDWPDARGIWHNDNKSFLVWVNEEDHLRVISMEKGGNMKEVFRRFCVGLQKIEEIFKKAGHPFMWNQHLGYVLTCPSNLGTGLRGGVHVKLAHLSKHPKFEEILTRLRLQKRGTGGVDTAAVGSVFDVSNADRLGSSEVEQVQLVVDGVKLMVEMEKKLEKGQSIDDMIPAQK
UniProt O75911, sequence (O75911 whole entry, looked up): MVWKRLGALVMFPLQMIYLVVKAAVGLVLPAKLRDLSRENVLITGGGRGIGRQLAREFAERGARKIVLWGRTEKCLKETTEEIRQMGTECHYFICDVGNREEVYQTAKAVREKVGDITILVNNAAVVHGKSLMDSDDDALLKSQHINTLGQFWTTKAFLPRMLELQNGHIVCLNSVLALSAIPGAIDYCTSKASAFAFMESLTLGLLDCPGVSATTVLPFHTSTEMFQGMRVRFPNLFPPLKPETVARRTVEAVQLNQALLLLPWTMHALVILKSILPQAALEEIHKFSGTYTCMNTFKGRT

| Target | log2 fold change [1] | log2 fold change [2] | log2 fold change [3] | log2 fold change [4] | log2 fold change [5] | log2 fold change [6] | log2 fold change [7] | log2 fold change [8] | log2 fold change [9] | log2 fold change [10] |
| --- | --- | --- | --- | --- | --- | --- | --- | --- | --- | --- |
| CUL1 (UniProt Q13616) | -0.007 | 0.004 | 0.014 | -0.007 | 0.015 | 0.03 | -0.001 | 0.01 | 0.03 | -0.002 |
| DCP2 (UniProt Q8IU60) | -0.027 | 0.011 | 0.038 | 0.021 | -0.011 | -0.148 | 0.018 | 0.01 | -0.062 | -0.041 |
| CMIP (UniProt Q8IY22) | 0.002 | -0.013 | -0.001 | 0.046 | -0.035 | -0.062 | 0.017 | -0.094 | -0.064 | 0.002 |
| CKM (UniProt P06732) | -0.041 | -0.035 | -0.13 | -0.431 (active) | 0.087 | 0.096 | -0.078 | -0.019 | -0.023 | 0.113 |
| DPH5 isoform 5 (UniProt Q9H2P9) | 0.009 | 0.025 | 0.126 | -0.019 | 0.128 | 0.495 (active) | 0.005 | -0.024 | 0.143 | 0.101 |
| COMT (UniProt P21964) | -0.006 | -0.007 | 0.019 | -0.052 | -0.015 | -0.008 | -0.008 | 0.038 | 0.012 | 0.01 |
| DOCK10 (UniProt Q96BY6) | -0.025 | -0.024 | -0.461 | -0.641 (active) | 0.003 | 0.231 | 0 | 0.137 | -0.226 | 0.379 |
| CSNK1G3 (UniProt Q9Y6M4) | -0.155 | 0.118 | 0.026 | 0.214 | -0.042 | -0.032 | -0.048 | -0.003 | -0.09 | -0.021 |
| DHRS3 (UniProt O75911) | 0.02 | -0.051 | -0.024 | -0.044 | -0.025 | 0.059 | -0.043 | 0.035 | -0.032 | 0.011 |
| CINP isoform 3 (UniProt Q9BW66) | -0.059 | 0.011 | -0.028 | -0.325 (active) | 0.062 | 0.018 | 0.056 | 0.036 | -0.059 | 0.208 |
| CIAO2A (UniProt Q9H5X1) | 0.007 | -0.058 | -0.014 | 0.181 | -0.01 | 0 | 0.042 | 0.11 | -0.015 | -0.276 (active) |
| CSNK1A1 (UniProt P48729) | -0.099 | 0.084 | -0.049 | 0.084 | -0.034 | -0.077 | -0.068 | 0.027 | 0 | -0.01 |
| CNOT4 isoform 6 (UniProt O95628) | 0.039 | -0.06 | 0.146 | -0.093 | -0.011 | 0.075 | -0.027 | -0.234 (active) | -0.054 | 0.028 |
| DMAC2L (UniProt Q99766) | -0.021 | -0.036 | 0.012 | -0.048 | -0.037 | 0.047 | 0.087 | 0.002 | 0.009 | 0.1 |
| DIAPH1 (UniProt H9KV28) | 0.003 | 0.087 | -0.047 | -0.039 | – | 0.199 | 0.049 | 0.099 | -0.171 | 0.158 |
| CSDE1 isoform 3 (UniProt O75534) | 0.184 | -0.141 | -0.179 | 0.139 | – | -0.043 | – | 0.055 | 0.126 | -0.058 |

| Target | log2 fold change [1] | log2 fold change [2] | log2 fold change [3] | log2 fold change [4] | log2 fold change [5] | log2 fold change [6] | log2 fold change [7] | log2 fold change [8] | log2 fold change [9] | log2 fold change [10] |
| --- | --- | --- | --- | --- | --- | --- | --- | --- | --- | --- |
| CHURC1 isoform 2 (UniProt Q8WUH1) | 0.012 | 0.043 | -0.047 | 0.026 | 0.049 | -0.014 | -0.032 | -0.01 | -0.019 | -0.001 |
| DENND1B (UniProt Q6P3S1) | 0.1 | 0.096 | -0.019 | 0.003 | -0.08 | -0.194 | – | -0.072 | 0.154 | -0.03 |
| CLPTM1L (UniProt Q96KA5) | -0.095 | – | -0.021 | -0.092 | -0.049 | -0.233 (active) | 0.004 | -0.098 | -0.064 | 0.137 |
| DNAJC1 (UniProt Q96KC8) | -0.057 | 0.013 | -0.086 | 0.033 | -0.046 | -0.262 (active) | 0.019 | -0.117 | 0.001 | -0.064 |
| CYP4V2 (UniProt Q6ZWL3) | 0.049 | -0.441 (active) | 0.12 | – | 0.031 | – | – | 0.027 | 0.177 | – |
| DHCR7 (UniProt Q9UBM7) | -0.092 | -0.039 | -0.103 | -0.024 | 0.067 | -0.215 (active) | -0.01 | 0.002 | 0.024 | 0.013 |
| CSTF2 (UniProt P33240) | -0.006 | -0.049 | 0.003 | -0.025 | 0.044 | 0.051 | 0.033 | 0.036 | 0.03 | -0.001 |
| CLASP2 isoform 3 (UniProt O75122) | -0.008 | – | -0.018 | -0.172 | -0.015 | 0.077 | 0.015 | 0.041 | -0.021 | 0.247 (active) |
| CNDP2 (UniProt Q96KP4) | -0.021 | -0.017 | -0.008 | -0.255 (active) | 0.037 | 0.244 (active) | -0.062 | 0.001 | -0.002 | 0.212 |
| COL6A5 (UniProt A8TX70) | -0.07 | -0.035 | -0.197 | -0.966 (active) | 0.013 | 0.295 | -0.099 | 0.053 | -0.13 | 0.486 (active) |
| CHMP4A (UniProt H0YIN6) | -0.078 | -0.071 | -0.211 | -0.091 | 0 | 0.451 | – | -0.059 | -0.098 | 0.325 |
| DONSON (UniProt Q9NYP3) | -0.012 | -0.019 | -0.012 | -0.32 | 0.007 | 0.196 | – | 0.07 | -0.033 | -0.157 |
| CLCN3 isoform 2 (UniProt P51790) | 0.047 | – | -0.047 | -0.075 | 0.034 | -0.018 | -0.011 | 0.026 | -0.005 | 0.024 |
| CMSS1 (UniProt Q9BQ75) | 0.012 | 0.016 | -0.021 | 0.176 | -0.001 | -0.086 | 0.009 | 0.015 | -0.026 | -0.015 |
| CRLS1 (UniProt Q9UJA2) | -0.003 | -0.107 | -0.086 | 0.084 | – | -0.105 | – | -0.062 | -0.437 | -0.176 |
| CPT1A (UniProt P50416) | 0.013 | 0.014 | 0.114 | 0.009 | 0.021 | 0.057 | 0.037 | 0.038 | -0.056 | -0.027 |
